In PubChem BioAssay one finds composite z-score and z-score data, which are given here for 17 compounds.

Calls of active or inactive are those of the source. Unless noted, how the calls were made is not given here.

For experiment [1], the system named is XIP peptide (Xip251-270) binding. As to the kind of experiment: XIP fragment 251-270 binding compounds – biochemical, small-molecule microarray, fluorescence 635/667 nm, 0.1 µg/mL protein, primary screen (AID 1182). Conditions: fluorescent protein binding, 635 nm, higher = more signal, called active from +8 up or from −8 down.
In a further experiment the test system is XIP peptide (Xip251-270). In words: compounds binding XIP fragment 251-270 – biochemical, small-molecule microarray, fluorescence 635/667 nm, 0.5 µg/mL protein, primary screen (AID 1183). To be noted: fluorescence 635 nm, higher = more signal.
Experiment [2] can be described thus: blood-stage malaria parasite viability loss – strain 3D7, DAPI fluorescence, 100 nL, primary screen (AID 1184).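 Further: parasites grown inside human red blood cells in medium with human serum.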 Conditions: P. falciparum 3D7 growth, 3 d, higher = more signal.
Experiment [3] has as its target Homeobox protein Hox-A13 (Mus musculus) (UniProt Q62424). In words: disruptors of Hoxa13 oligonucleotide interaction – biochemical, fluorescence polarization, labeled oligonucleotide, primary screen (AID 1185). To be noted: Hoxa13:DNA binding, 15 min, higher = more signal, called active from +8 up or from −8 down. Background: Fluorescence polarisation rises when a labelled molecule tumbles more slowly, as on binding a larger partner.

Experiment [4] is described as follows: blockers of DNA damage checkpoint Chk1 activation – imaging, HeLa, hydroxyurea, phospho-Chk1 antibody, percent positive cells, primary screen (AID 1186). To be noted: hydroxyurea-induced phospho-Chk1 immunofluorescence imaging, higher = more signal.
A short description of experiment [5]: blockers of DNA damage checkpoint Chk1 activation – imaging, HeLa, hydroxyurea, phospho-Chk1 nuclear intensity, primary screen (AID 1187). Conditions: hydroxyurea-induced phospho-Chk1 immunofluorescence imaging, higher = more signal.

Chain of Homeobox protein Hox-A13 (Mus musculus) (Q62424 whole entry, looked up): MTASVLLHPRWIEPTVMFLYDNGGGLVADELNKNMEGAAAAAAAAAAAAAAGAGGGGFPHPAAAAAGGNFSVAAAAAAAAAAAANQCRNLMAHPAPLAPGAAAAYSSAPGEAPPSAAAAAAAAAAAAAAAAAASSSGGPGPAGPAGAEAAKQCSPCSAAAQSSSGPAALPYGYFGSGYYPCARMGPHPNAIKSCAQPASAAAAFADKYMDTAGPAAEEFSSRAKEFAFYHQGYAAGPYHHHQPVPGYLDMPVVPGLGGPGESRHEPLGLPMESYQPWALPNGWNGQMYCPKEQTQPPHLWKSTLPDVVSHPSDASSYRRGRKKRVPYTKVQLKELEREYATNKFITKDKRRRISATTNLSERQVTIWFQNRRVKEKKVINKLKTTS

Take `O=C1NC(=O)C2C1C=CC(C(O)C=Cc1ccc([N+](=O)[O-])cc1)N2Nc1ccccn1` (configuration not stated): the composite z-score in experiment [1] is 0.433 (inactive); in the experiment with XIP peptide (Xip251-270), 0.792. Further, the z-score is -0.304 in experiment [2], -1.88 (inactive) in experiment [3], -0.746 (inactive) in experiment [4] and -0.987 (inactive) in experiment [5].
For `CCCC=C(CCC)[C@@H](NC(=O)c1ccccc1)c1ccccc1`, the composite z-score in experiment [1] is -1.3 (inactive); in the experiment on XIP peptide (Xip251-270) it was -0.905. Further, the z-score in experiment [2] was -0.639; in experiment [3] it was -0.832 (inactive); in experiment [4] it was -0.442 (inactive); in experiment [5] it was -0.784 (inactive).
In the case of `C=CCOC(=O)[C@@H]1[C@H]2C(=O)O[C@H](c3ccccc3)[C@H](c3ccccc3)N2[C@H](c2ccc(OCCOC(=O)[C@H]3C[C@H]4C(=O)N5CCC[C@H]5C(=O)N4[C@H]3c3ccc(O)cc3)cc2)[C@@]12C(=O)Nc1ccccc12`, the composite z-score in experiment [1] is 1.22 (inactive); in the experiment with XIP peptide (Xip251-270), 0.804. Also, the z-score was -2.01 in experiment [2], 1.59 (inactive) in experiment [3], 0.458 (inactive) in experiment [4] and 0.895 (inactive) in experiment [5].
For `CCCC[C@@H]1C[C@H]1[C@@H](NC(=O)c1ccccc1)c1ccccc1C(F)(F)F`, the composite z-score in experiment [1] was 0.715 (inactive); in the experiment on XIP peptide (Xip251-270), 0.193. The z-score was -1.19 in experiment [2], 2.99 (inactive) in experiment [3], 0.726 (inactive) in experiment [4] and 0.542 (inactive) in experiment [5].
`COCCOC(=O)N1C(=O)[C@@]2(c3cc(C#CC4=CCCCC4)ccc31)[C@H](C(=O)NC[C@H](O)c1ccccc1)[C@H]1C(=O)O[C@H](c3ccccc3)[C@H](c3ccccc3)N1[C@@H]2c1ccccc1OCCO`: the results for the composite z-score (in experiment [1]; in the experiment with XIP peptide (Xip251-270)) were 0.51 (inactive) and 0.681, respectively. The z-score in experiment [2] was -2.02; in experiment [3], 1.22 (inactive); in experiment [4], 0.443 (inactive); in experiment [5], 0.384 (inactive).
Turning to `CCC1=C2CN(Cc3ccccc3Br)[C@@H]([C@@H](O)Cc3ccccc3)C2C=CCC1` (some centres not stated), the composite z-score was -0.314 (inactive) in experiment [1] and 0.509 in the experiment on XIP peptide (Xip251-270). Besides, the z-score in experiment [2] was -1.92; in experiment [3], -7.8 (inactive); in experiment [4], -0.0994 (inactive); in experiment [5] it was -0.311 (inactive).
With `CC(C)[Si](OCCCNS(=O)(=O)c1ccc(Br)cc1)(C(C)C)C(C)C`, the values for the composite z-score (in experiment [1]; with XIP peptide (Xip251-270)) were -0.0972 (inactive) and 0.195, respectively. For the same compound, the z-score in experiment [2] is -1.12; in experiment [3], -0.361 (inactive); in experiment [4], -0.672 (inactive); in experiment [5], -1.01 (inactive).
In the case of `CCCN1C(=O)[C@@]2(CCS(=O)(=O)c3ccccc3)N=C(c3ccc(OCCCO)cc3)O[C@H]2c2ccccc21`, the results for the composite z-score (in experiment [1]; with XIP peptide (Xip251-270)) were 0.261 (inactive) and 0.678, respectively. In addition, the z-score was -2.56 in experiment [2], -3.2 (inactive) in experiment [3], 0.128 (inactive) in experiment [4] and 0.371 (inactive) in experiment [5].
Consider `COc1cc(CO)cc(I)c1O[C@H]1C=C(C(=O)NCCO)C[C@@H](NCCc2c[nH]c3ccccc23)[C@@H]1O`, for which the composite z-score in experiment [1] was -0.26 (inactive); in the experiment on XIP peptide (Xip251-270), 0.0826. In addition, the z-score in experiment [2] is -3; in experiment [3], -7.08 (inactive); in experiment [4], -0.925 (inactive); in experiment [5], -0.879 (inactive).
For the compound `COC(=O)[C@@]1(Cc2ccccc2)[C@H]2c3cc(C(=O)N4CCCC4)n(CCN4CNCC4=O)c3C[C@H]2CN1C(=O)c1ccccc1`, the composite z-score in experiment [1] is 1.12 (inactive); with XIP peptide (Xip251-270), -0.127. Also, the z-score in experiment [2] was -1.12; in experiment [3], -5.22 (inactive); in experiment [4], 0.421 (inactive); in experiment [5] it was 0.912 (inactive).
Regarding `COc1ccc(C(=O)Nc2ccc(CN3C(=O)[C@]4(O[C@H](CCn5cc(CCO)nn5)[C@@H]([Si](C)(C)c5ccc(OC)cc5)[C@@H]4C)c4ccccc43)cc2)cc1`, the composite z-score in experiment [1] was -0.154 (inactive); in the experiment on XIP peptide (Xip251-270) it was 0.621. In addition, the z-score in experiment [2] was -2.78; in experiment [3], -3.55 (inactive); in experiment [4], 0.188 (inactive); in experiment [5] it was 0.686 (inactive).
Regarding `COc1cc(Cc2cc3c(c(CCc4ccccc4)n2)[Si](C(C)C)(C(C)C)OC3)cc(OC)c1OC`, the composite z-score is -0.521 (inactive) in experiment [1] and -0.122 with XIP peptide (Xip251-270). For the same compound, the z-score was -2.33 in experiment [2], -3.47 (inactive) in experiment [3], -0.0504 (inactive) in experiment [4] and -0.0848 (inactive) in experiment [5].
For the compound `C=CCC(OC(C)=O)[C@@H]1[C@@H](N(Cc2ccc(-c3cccc(C(F)(F)F)c3)o2)C(=O)Cc2ccc(F)cc2)c2cc(OCCCO)ccc2N1C(=O)c1ccc(-c2ccccc2)cc1` (some centres not stated), the composite z-score in experiment [1] is -0.403 (inactive); in the experiment with XIP peptide (Xip251-270), -0.829. Also, the z-score in experiment [2] is -0.294; in experiment [3], -1.2 (inactive); in experiment [4] it was 0.634 (inactive); in experiment [5], -0.385 (inactive).
For the compound `CCCNC(=O)[C@@H]1c2ccccc2C(=O)N(Cc2cc(F)cc(C(F)(F)F)c2)[C@H]1c1ccc(CO)cc1`, the figures for the composite z-score (in experiment [1]; in the experiment with XIP peptide (Xip251-270)) were 0.395 (inactive) and 0.801, respectively. In addition, the z-score was -0.43 in experiment [2], -2.12 (inactive) in experiment [3], -0.438 (inactive) in experiment [4] and -0.142 (inactive) in experiment [5].
As to `C=C(CCCC)C(=O)CC[C@@H](OC(C)=O)c1ccccc1OCCO`, the figures for the composite z-score (in experiment [1]; in the experiment with XIP peptide (Xip251-270)) were 0.144 (inactive) and -1.02, respectively. In addition, the z-score in experiment [2] is -1.77; in experiment [3], -4.53 (inactive); in experiment [4], -0.21 (inactive); in experiment [5], -0.223 (inactive).
For `O=C(NCc1ccccc1)c1ccc(Br)cc1[N+](=O)[O-]`, the composite z-score is 0.103 (inactive) in experiment [1] and 0.0871 in the experiment on XIP peptide (Xip251-270). The z-score in experiment [2] was 2.11; in experiment [3] it was 0.513 (inactive); in experiment [4], 0.225 (inactive); in experiment [5], 0.119 (inactive).
Regarding `C=C(CCCC)C(=O)CC[C@@H](OC(=O)c1cccnc1)c1cccc(OCCO)c1`, the results for the composite z-score (in experiment [1]; with XIP peptide (Xip251-270)) were 1.48 (inactive) and 0.702, respectively. In addition, the z-score in experiment [2] is -2.81; in experiment [3], -3.79 (inactive); in experiment [4] it was -0.279 (inactive); in experiment [5], -0.326 (inactive).
